Experimental data: PubChem BioAssay (Tox21)
Records with an inconclusive call do not appear. Active and inactive are the calls of the source. Calls follow the shape of the dose curve; as a rule, active = well fitted curve in the direction sought with a large enough effect in the repeat runs; inconclusive = weak or mixed curves; inactive = no such curve, though single readings can be large; an effect the other way counts as inactive or inconclusive.

What was measured:
[1] = A CellTox Green Cytotoxicity Assay to monitor cytotoxicity in HEK293 cells - 24 hour (AID 1224875); also: nearly all actives have a fitted effect of over 45% in size; also: potency is read from the fitted curve at half-maximal effect
How it was run: (§1)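 Tox21 screen in HEK293: membrane-impermeant cyanine dye fluoresces on binding dead-cell DNA; compound pinned 5 h post-seeding, plates held at 37 C, signal read repeatedly through 40 h.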

[2] = A CellTox Green Cytotoxicity Assay to monitor cytotoxicity in HepG2 cells - 16 hour (AID 1224876); also: nearly all actives have a fitted effect of over 45% in size; also: potency is read from the fitted curve at half-maximal effect
How it was run: (§2)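 Measurements at 0, 8, 16, 24, 32 and 40 h of treatment captured CellTox Green fluorescence in HepG2 cells that had been co-plated with reagent and preincubated 5 h at 37 C/5% CO2.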

[3] = qHTS RealTime-Glo MT Cell Viability Assay in HepG2 cells - 32 hour (AID 1224877); also: nearly all actives have a fitted effect of over 55% in size; also: potency is read from the fitted curve at half-maximal effect
How it was run: (§3)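 Compound treatment began 5 h after plating HepG2 cells (600/well) with NanoLuc luciferase and prosubstrate. Plates stayed at 37 C for 40 h; luminescence was captured at six time points, 0 h through 40 h.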

[4] = A CellTox Green Cytotoxicity Assay to monitor cytotoxicity in HepG2 cells - 24 hour (AID 1224878); also: nearly all actives have a fitted effect of over 45% in size; also: potency is read from the fitted curve at half-maximal effect
How it was run: as §2

[5] = A CellTox Green Cytotoxicity Assay to monitor cytotoxicity in HepG2 cells - 40 hour (AID 1224879); also: nearly all actives have a fitted effect of over 40% in size; also: potency is read from the fitted curve at half-maximal effect
How it was run: as §2

[6] = qHTS RealTime-Glo MT Cell Viability Assay in HEK293 cells - 0 hour (AID 1224880); also: top concentration of the series differs between compounds; nearly all actives have a fitted effect of over 45% in size
How it was run: (§4)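 HEK293 + NanoLuc + prosubstrate, 600 cells/well; 5 h, 37 C/5% CO2; compound 23 nL in DMSO by pintool; 37 C; luminescence read at 0, 8, 16, 24, 32 and 40 h time points.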

[7] = A CellTox Green Cytotoxicity Assay to monitor cytotoxicity in HEK293 cells - 32 hour (AID 1224881); also: nearly all actives have a fitted effect of over 40% in size; also: potency is read from the fitted curve at half-maximal effect
How it was run: as §1

[8] = A CellTox Green Cytotoxicity Assay to monitor cytotoxicity in HepG2 cells - 0 hour (AID 1224882); also: nearly all actives have a fitted effect of over 35% in size
How it was run: as §2

[9] = A CellTox Green Cytotoxicity Assay to monitor cytotoxicity in HepG2 cells - 32 hour (AID 1224883); also: nearly all actives have a fitted effect of over 50% in size; also: potency is read from the fitted curve at half-maximal effect
How it was run: as §2

[10] = A CellTox Green Cytotoxicity Assay to monitor cytotoxicity in HEK293 cells - 8 hour (AID 1224884); also: nearly all actives have a fitted effect of over 35% in size; also: potency is read from the fitted curve at half-maximal effect
How it was run: as §1

[11] = qHTS RealTime-Glo MT Cell Viability Assay in HepG2 cells - 16 hour (AID 1224885); also: nearly all actives have a fitted effect of over 50% in size; also: potency is read from the fitted curve at half-maximal effect
How it was run: as §3

[12] = qHTS RealTime-Glo MT Cell Viability Assay in HEK293 cells - 24 hour (AID 1224886); also: nearly all actives have a fitted effect of over 50% in size; also: potency is read from the fitted curve at half-maximal effect
How it was run: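 Quantitative high-throughput screen of the Tox21 10K library in HEK293: cells and RealTime-Glo reagents plated together, compound added at 5 h, luminescence monitored through 40 h at 37 C.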

[13] = qHTS RealTime-Glo MT Cell Viability Assay in HEK293 cells - 8 hour (AID 1224887); also: nearly all actives have a fitted effect of over 50% in size; also: potency is read from the fitted curve at half-maximal effect
How it was run: as §4

[14] = A CellTox Green Cytotoxicity Assay to monitor cytotoxicity in HEK293 cells - 16 hour (AID 1224888); also: nearly all actives have a fitted effect of over 35% in size; also: potency is read from the fitted curve at half-maximal effect
How it was run: as §1

[15] = qHTS RealTime-Glo MT Cell Viability Assay in HepG2 cells - 0 hour (AID 1224889); also: nearly all actives have a fitted effect of over 50% in size
How it was run: as §3

[16] = A CellTox Green Cytotoxicity Assay to monitor cytotoxicity in HepG2 cells - 8 hour (AID 1224890); also: nearly all actives have a fitted effect of over 45% in size; also: potency is read from the fitted curve at half-maximal effect
How it was run: as §2

[17] = qHTS assay to identify small molecule antagonists of the estrogen receptor alpha (ER-alpha) signaling pathway using the BG1 cell line in the presence of 0.1 nM 17-beta-estradiol - cell viability counter screen (AID 1259241); also: nearly all actives have a fitted effect of over 40% in size
How it was run: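 VM7Luc4E2 cells (endogenous full-length ER-alpha, 4xERE-luciferase), cultured 5 days in charcoal-stripped serum, exposed to compounds with 0.1 nM 17beta-estradiol (final) for 22 hr at 37C. Viability read in same wells as live-cell protease fluorescence after 30 min.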

[18] = qHTS assay to identify small molecule antagonists of the androgen receptor (AR) signaling pathway using the MDA cell line in the presence of 0.5 nM R1881 - cell viability counter screen (AID 1259242); also: nearly all actives have a fitted effect of over 45% in size; also: potency is read from the fitted curve at half-maximal effect
How it was run: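 Concentration-response screen of compounds for toxicity in MDA-kb2 reporter cells: 16 hr at 37C with 0.5 nM R1881, endpoint live-cell protease fluorescence measured in the reporter wells.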

[19] = molecular target: Estrogen receptor (Homo sapiens) (UniProt P03372); test: qHTS assay to identify small molecule antagonists of the estrogen receptor alpha (ER-alpha) signaling pathway using the BG1 cell line in the presence of 0.1 nM 17-beta-estradiol (AID 1259244); also: nearly all actives have a fitted effect of over 50% in size
How it was run: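 Compounds were tested against 0.1 nM (final) 17beta-estradiol in VM7Luc4E2 cells, which express full-length ER-alpha and an ERE-luciferase reporter; luminescence was recorded following 22 h exposure.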

[20] = molecular target: Androgen receptor (Homo sapiens) (UniProt P10275); test: qHTS assay to identify small molecule antagonists of the androgen receptor (AR) signaling pathway using the MDA cell line in the presence of 0.5 nM R1881 (AID 1259243); also: nearly all actives have a fitted effect of over 50% in size; also: potency is read from the fitted curve at half-maximal effect
How it was run: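 With R1881 held at 0.5 nM (final), compound effects on MMTV-luciferase expression in MDA-kb2 cells were scored by luminescence after a 16 hr, 37C incubation.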

Measured: Potency

Chain of Estrogen receptor (Homo sapiens) (P03372 whole entry, looked up): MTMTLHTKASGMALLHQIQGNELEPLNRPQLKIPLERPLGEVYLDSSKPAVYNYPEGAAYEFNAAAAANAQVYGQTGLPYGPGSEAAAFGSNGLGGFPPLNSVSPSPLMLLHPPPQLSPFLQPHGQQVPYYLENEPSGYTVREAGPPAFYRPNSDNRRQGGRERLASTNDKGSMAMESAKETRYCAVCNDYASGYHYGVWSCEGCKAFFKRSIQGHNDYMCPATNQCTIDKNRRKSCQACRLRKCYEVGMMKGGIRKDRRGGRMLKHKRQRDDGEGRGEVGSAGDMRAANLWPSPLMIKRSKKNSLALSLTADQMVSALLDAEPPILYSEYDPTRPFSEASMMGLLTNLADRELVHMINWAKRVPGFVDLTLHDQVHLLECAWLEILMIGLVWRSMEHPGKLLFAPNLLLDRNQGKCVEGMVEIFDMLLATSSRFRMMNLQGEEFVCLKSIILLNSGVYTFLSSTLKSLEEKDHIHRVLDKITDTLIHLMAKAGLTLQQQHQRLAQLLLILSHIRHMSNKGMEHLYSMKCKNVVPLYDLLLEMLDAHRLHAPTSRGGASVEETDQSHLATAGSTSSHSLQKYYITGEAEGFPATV
Chain of Androgen receptor (Homo sapiens) (P10275 whole entry, looked up): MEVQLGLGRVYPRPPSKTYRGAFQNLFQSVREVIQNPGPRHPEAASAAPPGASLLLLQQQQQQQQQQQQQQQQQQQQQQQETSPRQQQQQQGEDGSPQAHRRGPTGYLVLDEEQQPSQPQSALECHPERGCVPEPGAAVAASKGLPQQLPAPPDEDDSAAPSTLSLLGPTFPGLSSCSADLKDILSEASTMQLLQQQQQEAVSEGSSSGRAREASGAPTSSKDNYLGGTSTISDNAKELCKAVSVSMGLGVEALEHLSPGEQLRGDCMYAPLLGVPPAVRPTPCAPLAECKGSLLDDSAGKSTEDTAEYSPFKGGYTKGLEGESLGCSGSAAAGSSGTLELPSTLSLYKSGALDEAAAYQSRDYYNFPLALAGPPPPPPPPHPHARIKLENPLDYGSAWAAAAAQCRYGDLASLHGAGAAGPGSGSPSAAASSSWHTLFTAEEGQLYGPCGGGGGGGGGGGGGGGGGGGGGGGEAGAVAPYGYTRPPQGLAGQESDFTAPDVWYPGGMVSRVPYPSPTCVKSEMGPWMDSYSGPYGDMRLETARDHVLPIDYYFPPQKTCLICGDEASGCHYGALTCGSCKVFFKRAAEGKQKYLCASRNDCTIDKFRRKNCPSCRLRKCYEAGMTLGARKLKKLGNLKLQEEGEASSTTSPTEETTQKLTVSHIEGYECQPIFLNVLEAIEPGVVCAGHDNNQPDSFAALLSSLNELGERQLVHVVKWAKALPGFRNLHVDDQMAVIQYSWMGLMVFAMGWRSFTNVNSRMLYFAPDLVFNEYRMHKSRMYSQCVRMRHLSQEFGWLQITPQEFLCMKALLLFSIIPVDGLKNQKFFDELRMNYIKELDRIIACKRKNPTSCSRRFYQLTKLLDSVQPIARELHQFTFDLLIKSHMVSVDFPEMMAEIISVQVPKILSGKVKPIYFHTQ

CCN(CC)c1ccc(C=O)c(O)c1
inactive: [1] | [2] | [3] | [4] | [5] | [6] | [7] | [8] | [9] | [10] | [11] | [12] | [13] | [14] | [15] | [16] | [17] | [18] | [19]

CC/C(=C(/c1ccc(O)cc1)c1ccc(OCCN(C)C)cc1)c1ccccc1
active: [1] 25.7 µM | [2] 25.7 µM | [3] 14.4 µM | [4] 18.2 µM | [5] 12.9 µM | [7] 22.9 µM | [9] 14.4 µM | [10] 28.8 µM | [11] 28.8 µM | [12] 10.2 µM | [13] 14.4 µM | [14] 28.8 µM | [16] 32.3 µM | [18] 40.3 µM | [20] 32 µM
inactive: [6] | [8] | [15] | [17]

COC(=O)c1ccc([N+](=O)[O-])cc1
inactive: [1] | [2] | [3] | [4] | [5] | [6] | [7] | [8] | [9] | [10] | [11] | [12] | [13] | [14] | [15] | [16] | [17] | [20]

C=Cc1ccc(O)c(OC)c1
inactive: [1] | [2] | [3] | [4] | [5] | [6] | [7] | [8] | [9] | [10] | [11] | [12] | [13] | [14] | [15] | [16] | [17] | [18]

Cc1ccc2nc(-c3ccc(N)cc3)sc2c1S(=O)(=O)O
inactive: [1] | [2] | [3] | [4] | [5] | [6] | [7] | [9] | [10] | [11] | [12] | [13] | [14] | [15] | [16] | [17] | [18] | [20] | [19]

CCOC=C(C(=O)OCC)C(=O)OCC
inactive: [1] | [2] | [3] | [4] | [5] | [6] | [7] | [9] | [10] | [11] | [12] | [13] | [14] | [15] | [16] | [17] | [18] | [20] | [19]

[Cl][Sc]([Cl])[Cl]
inactive: [1] | [2] | [3] | [4] | [5] | [6] | [7] | [8] | [9] | [10] | [11] | [12] | [13] | [14] | [15] | [16] | [17] | [20] | [19]

CCCCCCCCSCc1cc(C)c(O)c(CSCCCCCCCC)c1
active: [13] 9.77 µM
inactive: [1] | [2] | [3] | [4] | [5] | [6] | [7] | [8] | [9] | [10] | [11] | [14] | [15] | [16] | [17] | [18] | [20] | [19]

S=C1NC=NC2N=CNC12 (centres undefined)
inactive: [1] | [2] | [3] | [4] | [5] | [6] | [7] | [9] | [10] | [11] | [13] | [14] | [15] | [16] | [17] | [18]
active: [12] 21.9 µM

Clc1cccc(Cl)n1
inactive: [1] | [2] | [3] | [4] | [5] | [6] | [7] | [8] | [9] | [10] | [11] | [12] | [13] | [14] | [15] | [16] | [17] | [20] | [19]

Cc1cccc(C)c1C
inactive: [1] | [2] | [3] | [4] | [5] | [6] | [7] | [9] | [10] | [11] | [12] | [13] | [14] | [15] | [16] | [17] | [18]

Nc1cccnc1N
inactive: [1] | [2] | [3] | [4] | [5] | [6] | [7] | [8] | [9] | [10] | [11] | [13] | [14] | [15] | [16] | [19]
